Values joined by “and” are separate entries in the source; they are usually repeats but may differ in a detail not shown here. Equal values may be shown once. The whole screen tested about 1,200 compounds, of which about 30 (2%) were called active. Not shown: some 23% with an inconclusive outcome. Calls follow the shape of the dose curve; as a rule, active = well fitted inhibition curve with a large enough effect; inconclusive = small, poorly fitted or top-dose-only effect; inactive = flat fitted curve, though single readings scatter. The entries come from a sample that favours actives as a whole.
Biological target: Single-stranded DNA cytosine deaminase (Homo sapiens) (UniProt Q9GZX7)
Sequence (Q9GZX7 whole entry, looked up): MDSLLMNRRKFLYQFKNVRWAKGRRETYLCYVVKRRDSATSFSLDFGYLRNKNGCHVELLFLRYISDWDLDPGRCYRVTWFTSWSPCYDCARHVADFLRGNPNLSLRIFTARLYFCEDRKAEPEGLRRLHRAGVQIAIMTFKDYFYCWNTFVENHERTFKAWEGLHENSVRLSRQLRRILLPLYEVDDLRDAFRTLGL
Assay: Confirmatory qHTS assay for inhibitors of Activation Induced Cytidine Deaminase (AID): AID signals
Conditions: recombinant AID, FRET deamination/UDG coupled fluorescence, 4 h; series mostly up to 115 µM
Text: Assay Provider (PI) Patricia Gearhart Ph.D. National Institute on Aging National Institute of Health (NIH), Bethesda, MD Assay Provider (PI) Rahul Kohli Ph.D. Perelman School of Medicine University of Pennsylvania, Philadelphia, PA Activation-Induced Deaminase (AID) is a cytosine deaminase which converts cytosine into uracil within stretches of ssDNA. The presence of uracil in DNA initiates a cascade of mutagenic DNA repair to introduce point mutations and DNA double strand breaks. Specific targeting of AID to the immunoglobulin heavy chain loci (Igh) promotes mutagenesis in the antibody variable region for somatic hypermutation (SHM) or switch regions leading to class switch recombination (CSR). However, AID also plays a role in accumulating unnecessary mutations across the genome. Mis-targeting of AID results in the initiation of tumor development and leads to greater drug resistance among cancer cells when continually expressed. To identify an AID inhibitor, a small molecule library will be screened in collaboration with NCATS core facility at NIH. To confirm biological function, inhibitors will be examined in an in vitro murine B-cell activation assay and subsequent secondary validation screens. Top molecules will be further screened to identify inhibitory efficacy against a wild type primary splenocytes assay. Using these approaches, we hope to identify a small molecule with great efficacy and low toxicity for use as a molecular probe to further characterize AID's intricacies, or even as a therapeutic. A FRET based analysis of cytosine deamination, was developed to identify potential inhibitors of AID catalytic activity. This screen has two signal output, Read 1 evaluates the AID inhibition response. The second readout (Read 2) evaluates UDG response and is uses as a counterscreen to exclude false positive inhibitors. Inhibition in AID and inactivity in the UDG signal is the desired outcome for this assay.
PROTOCOL TABLE SEQUENCE No. (e.g., 1, 2, 3, etc.); […] (e.g., Cells, Incubation, Reagent, etc.); VALUE; DESCRIPTION 1a; Reagent; 3 uL; [4/3x] 1 uM AID/2.67 U/mL UDG 1b; Reagent; 3 uL; 2 U/mL UDG 1c; Reagent; 3 uL; 1 uM AID 2a; Compound; 46 nL; Follow-up plates (0.64 uM - 10 mM) 2b; Control; 46 nL; ATA (16.4 nM - 10 mM) 3; Time; 10 min; incubation at room temperature 4; Reagents; 1 uL; [4x] 250 nM DJC20 / 250 nM DJC23 [Substrate] 5; Time; 4 hr; incubation at room temperature 6; Reagent; 4 uL; [2x] 250 mM NaOH 7; Time; 15 sec; centrifuge at 1000 rpm 8; Time; 30 min; incubation at room temperature 9a; Detection; fluorescence (Read 1: AID); EnVision (PerkinElmer) plate reader, 540 excitation and 590 emission filters 9b; Detection; fluorescence (Read 2: UDG); EnVision (PerkinElmer) plate reader, 560 excitation and 665 emission filters NOTES (numbers refer to sequence above) 1a; Reagents were dispensed in a medium-binding black solid-bottom Greiner plates (789176F) using a BioRptr liquid dispenser. Dispense 3 uL of [4/3x] 1 uM AID (provided by Kohli lab) and [4/3x] 2 U/mL UDG (NEB M0280L) into columns 1, 2, 5 to 48. 1b; Dispense 3 uL of [4/3x] 2 U/mL UDG into column 3. 1c; Dispense 3 uL of [4/3x] 1 uM AID into column 4. 2a; Compound ([…] [uM]: 0.64; 3.2; 16; 80; 400; 2,000; 10,000; 20,000) double pin-transferred (Dip Factor = 2) using the Kalypsys (Wako USA) pintool equipped with a 1536 pinhead for a final concentration range of 7.32 nM - 114 uM. 2b; 10 mM Aurintricarboxylic Acid (Sigma A1895) (ATA, 8-point, n = 2, 1:2.5 dilution in column 2) double pin-transferred (Dip Factor = 2) using the Kalypsys (Wako USA) pintool equipped with a 1536 pinhead for a [final] range of 186 nM - 114 uM. 3; Room temperature incubation. 4; Dispense 1 uL of substrate mixture from the Kohli lab [4x] […] DJC20 and [4x] 250 nM DJC23 into columns 1 to 48 . 5; Room temperature incubation. 6; Dispense 4 uL of […] [2x] 250 mM NaOH into columns 1 to 48. 7; Centrifugation step to remove bubbles. […]
Potency is read from the fitted curve at half-maximal effect.

Potency, inactive:
Cc1cc(-c2ccc(C)c(S(=O)(=O)N3CCCC(C)C3)c2)on1 (stereo not drawn)
Cc1ccc(N(CC(=O)N2CCN(c3cc(C)ccc3C)CC2)S(=O)(=O)c2c(C)nn(C)c2C)cc1
Cc1ccc(Nc2c3c(nc4nc(-c5cccs5)nn24)CCCC3)cc1F
COc1cccc(CNC(=O)c2oc3c(c2C)-c2nn(Cc4cccc(Cl)c4)cc2CC3)c1OC
Cc1cccc(-n2cnc3cc(C(=O)NCc4ccccc4Cl)ccc32)c1
CC(C)c1ccc(S(=O)(=O)c2cnc(SCC(=O)Nc3cccc(C(F)(F)F)c3)nc2N)cc1
COc1ccc(Nc2ncc(C(=O)Nc3cccc(OC)c3)c3ccccc23)cc1
Cc1ccccc1CSc1nc2nc(C)c(Cc3ccccc3)c(C)n2n1
CCOc1ccc(-c2nn(-c3ccccc3)cc2C2NC(=O)NC(C)=C2C(=O)OC(C)C)cc1 (stereo not drawn)
Cc1nc2nc(SCC(=O)N(C)Cc3ccccc3)nn2c(C)c1Cc1ccccc1Cl
CCOC(=O)C1=C(CN(CC)Cc2ccccc2)NC(=O)NC1c1ccc(OC(C)C)cc1 (stereo not drawn)
Cc1ccc(C2CCN(C(=O)c3cnn(-c4cccc(Cl)c4)c3C3CCN(C(=O)OC(C)(C)C)CC3)C2)cc1 (stereo not drawn)
COc1ccc(CNCCC(c2ccccc2)c2ccc3c(c2)OCO3)cc1 (stereo not drawn)
FC(F)(F)c1cccc(N2CCN(Cc3nnc(-c4ccc5c(c4)OCO5)o3)CC2)c1
CCOC(=O)C1CCN(c2nc3c(S(=O)(=O)c4ccccc4)nnn3c3ccsc23)CC1
Cc1cccc(N2CCN(C(=O)C(C)n3nc(C)n4c(cc5occc54)c3=O)CC2)c1C (stereo not drawn)
CCc1ccc(S(=O)(=O)c2cnc3ccc(OC)cc3c2N2CCCC(C)C2)cc1 (stereo not drawn)
Cc1ccc(C)c(N2CCN(CCCNC(=O)c3cnn(-c4ccc(F)cc4)c3C3CCN(C(=O)OC(C)(C)C)CC3)CC2)c1
Cc1cc(C)c(NC(=O)CSc2ncc(S(=O)(=O)c3ccc(C(C)(C)C)cc3)c(=O)[nH]2)c(C)c1

Potency, active:
CC(C)(Sc1ccc(CCN(CCCCC2CCCCC2)C(=O)NC2CCCCC2)cc1)C(=O)O 31.6 µM and 112 µM
N#C/C(=C\c1ccc(-c2cc(Cl)ccc2Cl)o1)C(=O)Nc1ccccc1C(=O)O 28.2 µM
CC(=O)Nc1ccc(S(=O)(=O)Nc2nc3n(n2)C(c2ccccc2)C=C(c2ccc(Cl)cc2)N3)cc1 (stereo not drawn) 39.8 µM
CC(=O)[C@]1(O)Cc2c(O)c3c(c(O)c2[C@@H](O[C@H]2C[C@H](N)[C@H](O)[C@H](C)O2)C1)C(=O)c1ccccc1C3=O 5.62 µM

Reference: PubChem BioAssay AID1347434 (National Center for Advancing Translational Sciences (NCATS), 2020)
